# Assay outcomes as filed in PubChem.
# Autofluor counter – compound fluorescence in toxin protease inhibitor counterscreen | compound autofluorescence counterscreen, microsphere flow cytometry; stronger effect = higher value | fluorescence intensity (concentration not given with the values) | 360,000 compounds, 3.1% hits | AID 624483; in the data active = fluorescence intensity above about 16000; inconclusive = no clear call, values can overlap the other calls
# PriA SSB inh – K. pneumoniae PriA-SSBct interaction inhibition | AlphaScreen SSBct-PriA binding, biotinylated peptide | inhibition, % at 33 µM | 430,000 compounds, 0.6% hits | AID 1272365; in the data active = inhibition mostly above about 37%, no sharp cut-off; inactive = mostly below about 20%;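 also: plate controls were negative control peptide for no effect and reference peptide for full effect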
# BoNT-A LC inh2 – inhibitors of Botulinum neurotoxin A light chain protease | multiplex microsphere protease substrate cleavage, flow cytometry | inhibition, % at 10 µM | 360,000 compounds, 0.17% hits | AID 588499; also: plate controls were buffer without enzyme for full effect and enzyme alone for no effect
# BoNT-F LC inh – inhibitors of Botulinum neurotoxin F light chain protease. Multiplex microsphere protease cleavage assay, flow cytometry. inhibition, % at 10 µM. 360,000 compounds, 0.22% hits. AID 588497; in the data active = inhibition above about 35%, passing the limit was not always enough; inconclusive = no clear call, values can overlap the other calls; also: plate controls were buffer without enzyme for full effect and enzyme alone for no effect
# Anthrax LF prot – anthrax lethal factor protease inhibition; P15917; multiplex microsphere protease cleavage assay, LF; inhibition, % at 10 µM; 360,000 compounds, 0.12% hits; also: plate controls were buffer without enzyme for full effect and enzyme alone for no effect
# Target sequence (P15917 whole entry, looked up): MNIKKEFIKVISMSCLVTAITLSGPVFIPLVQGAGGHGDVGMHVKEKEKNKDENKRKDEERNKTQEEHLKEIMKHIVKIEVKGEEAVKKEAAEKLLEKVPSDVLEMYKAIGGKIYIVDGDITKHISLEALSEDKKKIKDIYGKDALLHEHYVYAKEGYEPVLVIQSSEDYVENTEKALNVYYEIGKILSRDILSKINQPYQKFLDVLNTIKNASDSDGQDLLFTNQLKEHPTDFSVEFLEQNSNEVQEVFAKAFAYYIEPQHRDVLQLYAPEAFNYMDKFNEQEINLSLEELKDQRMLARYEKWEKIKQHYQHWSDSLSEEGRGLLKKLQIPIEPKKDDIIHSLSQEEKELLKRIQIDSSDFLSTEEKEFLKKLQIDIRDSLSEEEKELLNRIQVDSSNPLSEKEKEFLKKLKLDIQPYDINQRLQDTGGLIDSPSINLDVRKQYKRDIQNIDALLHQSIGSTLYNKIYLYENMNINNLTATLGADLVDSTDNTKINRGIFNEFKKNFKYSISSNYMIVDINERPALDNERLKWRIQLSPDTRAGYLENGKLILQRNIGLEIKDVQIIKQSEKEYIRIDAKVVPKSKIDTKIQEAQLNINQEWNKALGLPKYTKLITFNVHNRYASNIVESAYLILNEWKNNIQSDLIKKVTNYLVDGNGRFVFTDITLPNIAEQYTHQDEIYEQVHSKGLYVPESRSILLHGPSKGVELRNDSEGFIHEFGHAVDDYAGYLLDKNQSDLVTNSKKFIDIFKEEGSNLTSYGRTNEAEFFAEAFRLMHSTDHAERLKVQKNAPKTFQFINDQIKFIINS
# Starred values were filed as active, the others as inactive; ? = inconclusive; · = not tested or not shown; ! = not confirmed by another sample. The list is not random: actives were taken first. Their share in the collection is about 3.1%. Rule as the data show it, unless noted: active = inhibition above about 30%; inconclusive = no clear call, values can overlap the other calls; inactive = below that.
SMILES,Autofluor counter,PriA SSB inh,BoNT-A LC inh2,BoNT-F LC inh,Anthrax LF prot
CC(C)(C)c1cc(Cc2ccccc2)[nH]n1,23025*,-12.5,?,-2.5,-5.2
COc1cc(OC)c(-c2nnc(-c3ccc(OC)c(OC)c3OC)o2)cc1OC,23443*,7.5,-1.2,-3.4,-4.2
CCCNS(=O)(=O)c1cccc(C(=O)NC2CCCc3ccccc32)c1 (stereo not given),22288*,-1.1,1.0,2.6,-0.8
O=C(CCn1c(=O)oc2ccccc21)NCCN1CCc2ccccc2C1,20382*,-20.1,1.2,5.3,1.3
CCNS(=O)(=O)c1ccc(CCC(=O)O)cc1,2512,-10.5,0.8,4.1,0.7
CN(C)CCCN(C(=O)c1cc(-c2cccs2)nc2ccccc12)c1nc2c(F)cccc2s1,?,52.0*!,-4.6,-12.3,-7.0
CC1CCN(c2ccc(NC(=S)NC(=O)c3ccco3)cc2)CC1,3138,3.7,-0.2,2.1,-2.2
CSc1cccc(NC(=O)Cn2cc(C(C)=O)c3ccccc32)c1,·,-10.0,·,·,·
CCOC(=O)c1c(N)nn(C(=O)C(C)(C)C)c1-c1ccccc1,22970*,-5.9,-1.1,-1.5,-1.3
O=S(=O)(NCCCN1CCN(c2ccccc2)CC1)c1ccc2c(c1)OCCO2,·,-5.0,·,·,·
O=C(Nc1nc(-c2ccccn2)cs1)c1ccc(N2CCCC2)nn1,·,72.0*,·,·,·
CC1CCCC(NC(=O)CCn2c(=O)oc3ccccc32)C1C (stereo not given),22573*,-5.8,0.8,0.2,-4.2
CC1CCCCN1C(=O)CSc1nc2ccsc2c(=O)n1Cc1ccccn1 (stereo not given),19850*,-1.4,-0.6,-1.8,0.8
Cc1cccc(N(CC(=O)NC2CCCC2)C(=O)CS(=O)CC(=O)Nc2ccc3c(c2)OCO3)c1 (stereo not given),22772*,3.7,?,-10.6,-2.0
O=C(Nc1nc(-c2ccccn2)cs1)c1cccc(C(=O)Nc2nc(-c3ccccn3)cs2)n1,·,2.0,·,·,·
O=C1c2cccc3c([N+](=O)[O-])ccc(c23)C(=O)N1c1ccccn1,2295,-18.7,2.2,12.4,2.3
COc1cc2c(cc1NS(=O)(=O)N1CCCCC1)oc1ccccc12,23461*,-24.4,-4.0,-4.9,-5.5
Clc1ccc(COn2c(-c3ccccc3)nc3ccccc32)cc1,15989,-40.0,0.3,-0.8,-6.4
O=C(CS(=O)c1cccc(C(F)(F)F)c1)Nc1ccccc1Cl (stereo not given),22990*,-3.4,-1.5,-1.0,-1.6
Cc1ccc(Cn2c(CO)cnc2SCC(=O)Nc2nccs2)cc1,·,3.0,·,·,·
O=C(Cc1cccs1)N1CCC2(CC1)OCCS2,·,-2.0,·,·,·
Cc1cc(C(=O)Nc2cc(C)nn2C(C)C)n(C)n1,·,-8.0,·,·,·
CC(C)(C)NC(=O)CN(Cc1cccs1)C(=O)CN1C(=O)C(=O)c2ccccc21,3311,-11.6,0.5,5.1,-3.6
CC1CCCCC1NC(=O)CCn1c(=O)oc2ccccc21 (stereo not given),10700,2.3,1.1,20.1,3.5
Cc1ccc(C(C(=O)NC2CCCCC2)N2CCCC2)cc1 (stereo not given),3664,-7.2,0.3,35.5*,-1.8
SMILES,Autofluor counter,PriA SSB inh,BoNT-A LC inh2,BoNT-F LC inh,Anthrax LF prot
CN(C(=S)NC(=O)c1ccccc1Br)C1CCCCC1,16560*,0.6,-1.3,-2.5,-4.6
COCCn1nnnc1CN1CCC(NC(=O)c2ccc(Br)cc2)CC1,3728,-13.8,0.3,-2.0,-3.1
COC(=O)CCCCC1SCC2NC(=O)NC21O (stereo not given),4177,-15.3,9.6,79.1*,4.2
COc1ccccc1CCNC(=O)Cc1csc(NC(=O)NC2CCCCC2)n1,·,-15.0,·,·,·
CSc1ccc(CC(=O)N(Cc2ccncc2)c2nc3c(C)cccc3s2)cc1,·,8.0,·,·,·
O=C(c1ccco1)N1CCN(c2cc(-n3cncn3)ncn2)CC1,·,-11.0,·,·,·
CCc1nnc2ccc(N3CCN(S(=O)(=O)c4cccc(C(F)(F)F)c4)CC3)nn12,·,4.0,·,·,·
CCOC(=O)/C(=C/C1=CC(=C/N(C)C)/C(=O)O1)C(C)=O,2895,2.3,-0.2,36.3*,-8.0
CCSCCNC(=O)c1cc(-n2cnnc2)ccc1Cl,21120*,-10.9,?,2.0,-10.5
COc1ccc(CC(=O)NCc2cccs2)cc1OC,4662,-11.8,0.5,-15.0,-0.9
Cn1c(NCCCN2CCOCC2)nc2c1c(=O)n(Cc1ccc(Cl)cc1Cl)c(=O)n2C,21423*,1.2,1.7,0.5,-8.2
Cc1cc(/C=C2\C(=O)NC(=S)N(C)C2=O)c(C)n1C1CCCCC1,6737,-22.2,0.1,2.0,-1.8
Cc1oc(C2CC2)cc1C(=O)O,19572*,-2.3,0.8,-0.6,-1.7
CCc1ccc(S(=O)(=O)Nc2ccc3c(c2)CCCN3C(=O)c2ccco2)s1,·,-14.0,·,·,·
CCOC(=O)Cc1csc(NC(=O)c2ccc(N3CCCCC3)nn2)n1,·,-10.0,·,·,·
COc1cc(OC)cc(-c2nc3ccccc3s2)c1,23472*,-133.7,-2.1,-6.1,2.1
COC(=O)c1ccc(Cl)c(NC(=O)CN2CCN(C)CC2)c1,23083*,-2.9,?,-3.3,-4.2
O=C(c1cc(-c2cccs2)[nH]n1)N1CCN(c2ccc(-n3cncn3)nn2)CC1,·,-6.0,·,·,·
COc1ccc2nc(-c3ccc(OC)c(NC(=O)C(C)(C)C)c3)cn2n1,·,-2.0,·,·,·
c1ccc2c(N3CCCCC3)ncnc2c1,4588,-16.1,-1.2,14.0,-4.3
O=c1[nH]c2cc3c(cc2cc1C(c1nnnn1Cc1ccccc1)N1CCN2CCCC2C1)OCCO3 (stereo not given),9350,-4.2,6.8,0.9,5.3
Cc1ccc(/C=C(\C#N)C(=O)Nc2ccccc2O)o1,·,9.0,·,·,·
Cc1ccc(C)c(N2CC(O)(c3cccs3)[N+]3=C2CCCCC3)c1 (stereo not given),·,12.0,·,·,·
COC(=O)C(C)N(C(=O)c1ccc(Cl)cc1)c1c(C)cccc1C (stereo not given),21162*,-6.8,-1.5,-5.5,-1.6
O=C(NCC1CCCCC1)c1ccco1,22013*,-15.1,?,-4.4,0.5
SMILES,Autofluor counter,PriA SSB inh,BoNT-A LC inh2,BoNT-F LC inh,Anthrax LF prot
Cn1cccc1C(=O)OCC(=O)c1c[nH]c2ccccc12,4120,-6.0,0.5,3.1,-2.2
CCCCOc1ccc(/C=C(\C#N)C(=O)NC2CC2)cc1,3581,-12.3,9.9,50.5*,?
CCOc1c(Cl)cc(C(=O)Nc2ccccc2C(=O)O)cc1Cl,19009*,-9.9,?,1.7,-2.8
CNC(=O)c1csc(-c2ccc(C)cc2)n1,20516*,-9.5,2.1,2.7,-9.0
Cc1ccc(-c2nnn(CC(=O)N(Cc3ccccc3)C(C(=O)NC(C)(C)C)c3ccncc3)n2)o1 (stereo not given),20840*,-10.2,-0.7,4.3,-2.5
C=CCn1c(N)c(C(=O)N2CCOCC2)sc1=S,19777*,-14.4,?,5.4,-1.6
COc1ccc(C2C(=O)N(C3CCCCC3)CC(=O)N2CC2COc3ccccc3O2)cc1 (stereo not given),21276*,-3.5,4.8,6.8,-1.8
O=C(NN=Cc1ccc(N2CCOCC2)o1)c1cccc(F)c1,·,-7.6,·,·,·
